Test results published in PubChem BioAssay.
Where “and” joins values, the source holds several entries; their conditions need not be identical. Equal values may be shown once. Results filed as inconclusive are left out. Calls of active or inactive are those of the source.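 The calls were made as follows, unless noted: active = normalized viability below 100% at a tested concentration; inactive = the rest.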

Tests used:
[1] = P. berghei load reduction in hepatocytes – cell-based, HepG2, luciferase luminescence, HepG2 viability, primary screen (AID 624349; in the data active = parasite load remaining mostly below about 12%, no sharp cut-off; inactive = mostly above about 10%;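 also: 100% = mean of DMSO negative control wells on the same plate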); settings: P. berghei liver stage in HepG2, luciferase luminescence, concentration not given here; parasite load remaining: stronger effect = lower value; viability: measured here: HepG2 viability without parasites
[2] = Wnt pathway potentiators raising nuclear beta-catenin – imaging, WNT3A-conditioned medium, mouse C2C12, NPC library, primary screen (AID 1117326; in the data active = nuclear beta-catenin stimulation mostly above about 4.2%, no sharp cut-off; inactive = mostly below about 10%); settings: stronger effect = higher value
[3] = stimulators of insulin release from INS-1E, primary screen, cell-based, 5 mM glucose, NPC library (AID 1117329;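 active = compound raises insulin release from rat beta cells at 5 mM glucose, no numeric limit stated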); settings: rat INS-1E insulin secretion, at 10 µM, stronger effect = higher value
[4] = growth inhibition of GSK3B-pretreated HCT116 cells – cell-based, CellTiter-Glo, 0.2 to 20 µM (AID 1117336;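 active = compounds lowering colon cancer cell viability after pretreatment blocking the GSK3B kinase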); settings: HCT116 viability after GSK3B inhibitor, at 20 µM, stronger effect = higher value
[5] = inhibition of endothelial tube formation, primary screen, imaging, VEGF stimulated, CD31 staining, tube area, NPC library (AID 1117340;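 active = compound that reduces growth-factor-driven endothelial tube area in a mixed cell culture, no cutoff stated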); settings: VEGF-stimulated ADSC/ECFC co-culture, at 10 µM, stronger effect = higher value
[6] = GLP1 release stimulators, primary, NCI-H716, NPC library (AID 1117341;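 active = compound raises GLP1 secretion from the human gut endocrine cells, with no numeric limit stated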); settings: NCI-H716 cells, at 10 µM, stronger effect = higher value
[7] = HCT116 colon cancer cell growth inhibition, primary screen, CellTiter-Glo luminescence, NPC library (AID 1117342;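 active = compounds that lower survival of HCT116 colon cancer cells in the luminescence readout, no numeric limit stated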); settings: at 20 µM (top of the series)
[8] = reduced SW480 viability measured with CellTiter-Glo, NPC library, primary (AID 1117343;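 active = compounds that lower viability of the colon cancer cells in the luminescence readout, with no numeric limit stated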); settings: CellTiter-Glo luminescence; at 20 µM (top of the series) unless noted
[9] = NPC library primary testing for decreased DLD-1 cell viability via CellTiter-Glo (AID 1117346;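 active = compounds that lower survival of DLD-1 colon cancer cells in the luminescence readout, no cutoff given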); settings: DLD-1 viability, CellTiter-Glo luminescence; at 20 µM (top of the series)
[10] = viability loss in pontine glioma line – cell-based, SU-DIPG-XVII, MIPE5.0, CellTiter-Glo, qHTS, dose response (AID 1347060; cut-off not given, nearly all actives have AC50 up to about 26 µM;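 as to AC50: cells exposed to compound for 48 hours before viability readout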); settings: CellTiter-Glo ATP luminescence
[11] = viability loss in pontine glioma line – cell-based, SU-DIPG-XIII, MIPE4.0, CellTiter-Glo, qHTS, dose response (AID 1347061; cut-off not given, nearly all actives have AC50 up to about 37 µM;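 also: cells exposed to compound for 48 hours before readout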); settings: CellTiter-Glo ATP luminescence
[12] = viability loss in pontine glioma line – cell-based, JHH-DIPG-1, MIPE4.0, CellTiter-Glo, qHTS, dose response (AID 1347062; cut-off not given, nearly all actives have AC50 up to about 27 µM); settings: JHH-DIPG-1 viability, CellTiter-Glo ATP luminescence
[13] = growth inhibition of DIPG cells – cell-based, MIPE5.0 library, qHTS (AID 1347068; cut-off not given, nearly all actives have IC50 up to about 30 µM); settings: SU-DIPG-XXV viability
[14] = viability loss with induced miR-34 in A549 – imaging, A549 dox-inducible miR-34, nuclei and caspase counts, primary screen (AID 1347080;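 active = compounds whose cell count with miR-34 switched on is under 0.7 times the count with it off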); settings: A549 miR-34 inducible, Hoechst nuclei count, 48 h
[15] = MELAS cybrid and Rieske KO viability enhancers – cell-based, MELAS cybrids, Rieske KO mouse fibroblasts, CellTiter-Glo, primary screen (AID 1508586;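 active = mean z-score across replicates of 1.96 or higher in either the MELAS or the Rieske mutant cell line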;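 also: z relative to plate mean and SD of compound and empty wells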); settings: low glucose
[16] = drug combination growth inhibition, ovarian cancer – cell-based, oncology-focused library, rucaparib conditional, profiling panel (AID 1508598); settings: patient-derived ovarian cancer cells, CellTiter-Glo viability, 144 h, stronger effect = lower value
[17] = galactose survival enhancers in mitochondrial complex I cybrids – cell-based, galactose medium, ATP luminescence, primary screen (AID 1645843;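 active = z-score of at least 1.8 in each of two replicates, scored against plate mean and spread of sample wells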;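 also: positive z means more ATP and so rescue of galactose-driven cybrid death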); settings: complex I mutant cybrid cells, 72 h, stronger effect = higher value
[18] = tested on: Aerobactin synthetase IucA (Klebsiella pneumoniae); assay: inhibition of K. pneumoniae IucA enzyme – biochemical, Tocris library, absorbance (AID 1345561; call rule not given here;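 also: 100% = enzyme without compound and 0% = no enzyme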); settings: purified IucA enzyme assay, absorbance (OD) read-out; stronger effect = lower value;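 tested at 8 µM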
[19] = stronger effect = lower value, cell number ratio, induced over uninduced
[20] = measured here: relative caspase fold change +Dox/-Dox
[21] = measured here: total cells with miR-34 induction, stronger effect = lower value
[22] = measured here: total cells without miR-34 induction

Clc1ccc(Nc2nnc(Cc3ccncc3)c3ccccc23)cc1
0.974 and 0.999: fold change [14, 20]
-0.4%: nuclear beta-catenin stimulation ([2]; stimulation, at 2 µM)
4850 and 8750: cell count [14, 22]
0.486 and -0.638 and 0.713: z-score ([15]; Rieske KO mouse fibroblast survival, CellTiter-Glo 72 h)
4800 and 8110: cell count [14, 21]
144%: viability [1]
active: viability decrease [4] 76.2% | tube area decrease [5] 104% | viability decrease (inhibition) [8] 51.3% | AC50 [10] 16.6 µM | viability ([16]; at 0.000305 µM, OCI-C5x cells, without rucaparib) 86.5% | viability ([16]; at 0.000305 µM, OCI-P5x cells, with rucaparib 20 µM, 100% = cells with rucaparib alone) 94.6% | viability ([16]; at 0.000305 µM, OCI-P5x cells, without rucaparib) 89.3% | viability ([16]; at 0.00122 µM, OCI-C5x cells, without rucaparib) 97.1% | viability ([16]; at 0.00122 µM, OCI-P5x cells, without rucaparib) 94.6% | viability ([16]; at 0.00488 µM, OCI-C5x cells, without rucaparib) 98.5% | viability ([16]; at 0.00488 µM, OCI-P5x cells, with rucaparib 20 µM, 100% = cells with rucaparib alone) 99.2% | viability ([16]; at 0.0195 µM, OCI-C5x cells, without rucaparib) 99.4% | viability ([16]; at 0.0195 µM, OCI-P5x cells, without rucaparib) 95.6% | viability ([16]; at 0.0781 µM, OCI-C5x cells, without rucaparib) 98.5% | viability ([16]; at 0.0781 µM, OCI-P5x cells, without rucaparib) 95.5% | viability ([16]; at 1.25 µM, OCI-P5x cells, without rucaparib) 94.9% | viability ([16]; at 5 µM, OCI-P5x cells, with rucaparib 20 µM, 100% = cells with rucaparib alone) 95.2% | viability ([16]; at 5 µM, OCI-P5x cells, without rucaparib) 99.5%
inactive: parasite load remaining [1] 24.4% | nuclear beta-catenin stimulation ([2]; at 10 µM) -2.6% | insulin secretion stimulation [3] 9.3% | GLP1 secretion stimulation [6] -2.6% | inhibition of viability [7] 36% | viability decrease (inhibition) [9] 35.7% | outcome [11] | outcome [12] | outcome [13] | fold change [14, 19] 0.99 and 0.927 | z-score ([15]; MELAS cybrid survival, CellTiter-Glo 48 h, stronger effect = higher value) -0.464 and -0.665 and -0.288 | viability ([16]; at 0.000305 µM, OCI-C5x cells, with rucaparib 10 µM, 100% = cells with rucaparib alone) 121% | viability ([16]; at 0.00122 µM, OCI-C5x cells, with rucaparib 10 µM, 100% = cells with rucaparib alone) 125% | viability ([16]; at 0.00122 µM, OCI-P5x cells, with rucaparib 20 µM, 100% = cells with rucaparib alone) 102% | viability ([16]; at 0.00488 µM, OCI-C5x cells, with rucaparib 10 µM, 100% = cells with rucaparib alone) 117% | viability ([16]; at 0.00488 µM, OCI-P5x cells, without rucaparib) 100% | viability ([16]; at 0.0195 µM, OCI-C5x cells, with rucaparib 10 µM, 100% = cells with rucaparib alone) 121% | viability ([16]; at 0.0195 µM, OCI-P5x cells, with rucaparib 20 µM, 100% = cells with rucaparib alone) 102% | viability ([16]; at 0.0781 µM, OCI-C5x cells, with rucaparib 10 µM, 100% = cells with rucaparib alone) 114% | viability ([16]; at 0.0781 µM, OCI-P5x cells, with rucaparib 20 µM, 100% = cells with rucaparib alone) 101% | viability ([16]; at 0.313 µM, OCI-C5x cells, with rucaparib 10 µM, 100% = cells with rucaparib alone) 125% | viability ([16]; at 0.313 µM, OCI-C5x cells, without rucaparib) 110% | viability ([16]; at 0.313 µM, OCI-P5x cells, with rucaparib 20 µM, 100% = cells with rucaparib alone) 100% | viability ([16]; at 0.313 µM, OCI-P5x cells, without rucaparib) 105% | viability ([16]; at 1.25 µM, OCI-C5x cells, with rucaparib 10 µM, 100% = cells with rucaparib alone) 129% | viability ([16]; at 1.25 µM, OCI-C5x cells, without rucaparib) 115% | viability ([16]; at 1.25 µM, OCI-P5x cells, with rucaparib 20 µM, 100% = cells with rucaparib alone) 105% | viability ([16]; at 5 µM, OCI-C5x cells, with rucaparib 10 µM, 100% = cells with rucaparib alone) 128% | viability ([16]; at 5 µM, OCI-C5x cells, without rucaparib) 142% | z-score [17] 1.34

O=S1(=O)c2cccc3cccc(c23)N1CCCN1CCN(c2ccc(F)cc2)CC1
8140: cell count [14, 22]
inactive: nuclear beta-catenin stimulation ([2]; at 10 µM) 1.8% | insulin secretion stimulation [3] 3.4% | tube area decrease [5] -3% | GLP1 secretion stimulation [6] 0.3% | remaining activity [18] 92.7% | fold change [14, 19] 0.902 | z-score [17] -0.675
7340: cell count [14, 21]
17.7%: nuclear beta-catenin stimulation ([2]; stimulation, at 2 µM)
1.69: fold change [14, 20]
active: viability decrease [4] 74.5% | inhibition of viability [7] 104% | viability decrease (inhibition) [8] 136% | viability decrease (inhibition) [9] 84.5%

CC(=O)SC[C@@H](C)C(=O)N1CCC[C@H]1C(=O)N[C@@H](Cc1ccccc1)C(=O)O
inactive: nuclear beta-catenin stimulation ([2]; at 10 µM) -0.2% | insulin secretion stimulation [3] 0% | viability decrease [4] -13.4% | tube area decrease [5] 7.4% | GLP1 secretion stimulation [6] 0.3% | inhibition of viability [7] 2.4% | viability decrease (inhibition) [8] -15.3% | viability decrease (inhibition) [9] -1.4% | outcome [10] | outcome [11] | outcome [12]
-1.6%: nuclear beta-catenin stimulation ([2]; stimulation, at 2 µM)
